# Experimental data as given in the supplement of paper PMC10037445.
# Over roughly 2,900 compounds, “NF-kB SEAP reporter activity, fold change vs agonist alone” has its median near 0.99; the highest 2% begin near 2.6. This is one part of a sample in which the highest values are shown more often than they occur.
# Experiments:
# RAW-Dual [1] = assay: NF-kB SEAP reporter activity, fold change vs agonist alone; higher = enhanced NF-kB activity
# How it was run: (§1)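 Library stock was pin-tooled at 50 nL into 384-well plates of RAW-Dual macrophages (50,000 cells/well, DMEM), followed 1 h later by a PRR agonist, and the cells were kept at 37 °C, 5% CO2. Supernatant collected after 20 hours was read for IRF by QuantiLuc luminescence and for NF-κB by QuantiBlue absorbance at 620 nm. Reporter activity is fold change over agonist-alone wells, and a well counted as cytotoxic when its IncuCyte confluency was below 70% of agonist controls in both mask sets.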
# RAW-Dual [2] = assay: NF-kB SEAP reporter activity, fold change vs agonist alone; cytotoxicity flag (confluency mask): not cytotoxic; higher = enhanced NF-kB activity
# How it was run: as §1
# RAW-Dual [3] = assay: NF-kB SEAP reporter activity, fold change vs agonist alone; cytotoxicity flag (confluency mask): cytotoxic (confluency <70% of control); higher = enhanced NF-kB activity
# How it was run: as §1
# [4] = library stock concentration (final ~1000-fold dilution): 10 mM, cytotoxicity flag (confluency mask): not cytotoxic, agonist: Imiquimod (TLR7) […]
# [5] = library stock concentration (final ~1000-fold dilution): 10 mM, cytotoxicity flag (confluency mask): not cytotoxic, agonist: MPLA (TLR4) […]
# [6] = agonist: ODN 1826 (TLR9) 0.5 ug/mL
# [7] = agonist: Pam2CSK4 (TLR2/6) 0.1 ug/mL
# [8] = agonist: Pam3CSK4 (TLR2/1) 0.1 ug/mL
structure (smiles),measurement,setting,value
CCN(CC)Cc1ccc2cc(COC(=O)Nc3ccc(C(=O)NO)cc3)ccc2c1.Cl.O,NF-kB SEAP reporter activity,RAW-Dual [1]; [4],0.805
same,NF-kB SEAP reporter activity,RAW-Dual [1]; [5],1.17
COc1ccc(Cn2ccc3ccc(C(=O)NO)cc32)cc1,NF-kB SEAP reporter activity,RAW-Dual [1]; [4],0.789
same,NF-kB SEAP reporter activity,RAW-Dual [1]; [5],0.903
COCc1ccc(-c2ccc3ncc(C(N)=O)c(NC(C)C4CCOCC4)c3c2)cn1 (stereo unspecified) (library stock concentration (final ~1000-fold dilution): 10 mM),NF-kB SEAP reporter activity,RAW-Dual [2]; agonist: LPS (TLR4) 0.1 ug/mL,1.75
same,NF-kB SEAP reporter activity,RAW-Dual [2]; [6],1.19
same,NF-kB SEAP reporter activity,RAW-Dual [2]; [7],1.45
same,NF-kB SEAP reporter activity,RAW-Dual [2]; [8],2.13
COCc1ccc(-c2ccc3ncc(C(N)=O)c(NC(C)C4CCOCC4)c3c2)cn1 (stereo unspecified),NF-kB SEAP reporter activity,RAW-Dual [1]; [4],0.993
same,NF-kB SEAP reporter activity,RAW-Dual [1]; [5],1.35
O=S(=O)(NCCN1CCNCC1)c1ccc(NC2CCCCC2)c(NCc2ccccc2)c1,NF-kB SEAP reporter activity,"RAW-Dual [1]; library stock concentration (final ~1000-fold dilution): 10 mM, cytotoxicity flag (confluency mask): cytotoxic (confluency <70% of control), agonist: Imiquimod (TLR7) […]",1.27
same,NF-kB SEAP reporter activity,"RAW-Dual [1]; library stock concentration (final ~1000-fold dilution): 10 mM, cytotoxicity flag (confluency mask): cytotoxic (confluency <70% of control), agonist: MPLA (TLR4) […]",2.03
O=S(=O)(NCCN1CCNCC1)c1ccc(NC2CCCCC2)c(NCc2ccccc2)c1 (library stock concentration (final ~1000-fold dilution): 10 mM),NF-kB SEAP reporter activity,RAW-Dual [3]; agonist: LPS (TLR4) 0.1 ug/mL,1.57
same,NF-kB SEAP reporter activity,RAW-Dual [3]; [6],1.13
same,NF-kB SEAP reporter activity,RAW-Dual [3]; [7],1.04
same,NF-kB SEAP reporter activity,RAW-Dual [3]; [8],1.73
CN(C)CCCSC(=N)N.Cl.Cl (library stock concentration (final ~1000-fold dilution): 10 mM),NF-kB SEAP reporter activity,RAW-Dual [2]; agonist: LPS (TLR4) 0.1 ug/mL,1.14
same,NF-kB SEAP reporter activity,RAW-Dual [2]; [6],0.97
same,NF-kB SEAP reporter activity,RAW-Dual [2]; [7],1.01
same,NF-kB SEAP reporter activity,RAW-Dual [2]; [8],0.975
CN(C)CCCSC(=N)N.Cl.Cl,NF-kB SEAP reporter activity,RAW-Dual [1]; [4],0.831
same,NF-kB SEAP reporter activity,RAW-Dual [1]; [5],0.973
CC(C)CC(NC(=O)C1OC1C(=O)O)C(=O)NCCCCNC(=N)N (stereo unspecified),NF-kB SEAP reporter activity,RAW-Dual [1]; [4],0.971
same,NF-kB SEAP reporter activity,RAW-Dual [1]; [5],1.11
CC(C)CC(NC(=O)C1OC1C(=O)O)C(=O)NCCCCNC(=N)N (stereo unspecified) (library stock concentration (final ~1000-fold dilution): 10 mM),NF-kB SEAP reporter activity,RAW-Dual [2]; agonist: LPS (TLR4) 0.1 ug/mL,0.999
same,NF-kB SEAP reporter activity,RAW-Dual [2]; [6],1.01
same,NF-kB SEAP reporter activity,RAW-Dual [2]; [7],1.12
same,NF-kB SEAP reporter activity,RAW-Dual [2]; [8],1.12
CC(=O)C(=O)Oc1ccccc1C(=O)O (library stock concentration (final ~1000-fold dilution): 10 mM),NF-kB SEAP reporter activity,RAW-Dual [2]; agonist: LPS (TLR4) 0.1 ug/mL,1.07
same,NF-kB SEAP reporter activity,RAW-Dual [2]; [6],1.04
same,NF-kB SEAP reporter activity,RAW-Dual [2]; [7],0.887
same,NF-kB SEAP reporter activity,RAW-Dual [2]; [8],1.12
CC(=O)C(=O)Oc1ccccc1C(=O)O,NF-kB SEAP reporter activity,RAW-Dual [1]; [4],1.46
same,NF-kB SEAP reporter activity,RAW-Dual [1]; [5],1.68
NNC(=O)c1ccncc1 (library stock concentration (final ~1000-fold dilution): 10 mM),NF-kB SEAP reporter activity,RAW-Dual [2]; agonist: LPS (TLR4) 0.1 ug/mL,1.22
same,NF-kB SEAP reporter activity,RAW-Dual [2]; [6],1.05
same,NF-kB SEAP reporter activity,RAW-Dual [2]; [7],1.09
same,NF-kB SEAP reporter activity,RAW-Dual [2]; [8],1.05
O=S(=O)(N=Cc1c(O)ccc2ccccc12)c1cccs1 (library stock concentration (final ~1000-fold dilution): 10 mM),NF-kB SEAP reporter activity,RAW-Dual [2]; agonist: LPS (TLR4) 0.1 ug/mL,1.28
same,NF-kB SEAP reporter activity,RAW-Dual [2]; [6],0.662
same,NF-kB SEAP reporter activity,RAW-Dual [2]; [7],1.04
same,NF-kB SEAP reporter activity,RAW-Dual [2]; [8],0.853
O=S(=O)(N=Cc1c(O)ccc2ccccc12)c1cccs1,NF-kB SEAP reporter activity,RAW-Dual [1]; [4],0.768
same,NF-kB SEAP reporter activity,RAW-Dual [1]; [5],1.03
NNC(=O)c1ccncc1,NF-kB SEAP reporter activity,RAW-Dual [1]; [4],0.948
same,NF-kB SEAP reporter activity,RAW-Dual [1]; [5],1.05
O=C(N/N=C/c1c(O)ccc2ccccc12)c1ccncc1,NF-kB SEAP reporter activity,RAW-Dual [1]; [4],2.57
same,NF-kB SEAP reporter activity,RAW-Dual [1]; [5],1.75
O=C(N/N=C/c1c(O)ccc2ccccc12)c1ccncc1 (library stock concentration (final ~1000-fold dilution): 10 mM),NF-kB SEAP reporter activity,RAW-Dual [2]; agonist: LPS (TLR4) 0.1 ug/mL,2.18
same,NF-kB SEAP reporter activity,RAW-Dual [2]; [6],2
same,NF-kB SEAP reporter activity,RAW-Dual [2]; [7],1.15
same,NF-kB SEAP reporter activity,RAW-Dual [2]; [8],1.92
Cl.c1ccc2c(-c3cnn4cc(-c5ccc(N6CCNCC6)cc5)cnc34)ccnc2c1,NF-kB SEAP reporter activity,"RAW-Dual [1]; library stock concentration (final ~1000-fold dilution): 10 mM water, cytotoxicity flag (confluency mask): not cytotoxic, agonist: Imiquimod (TLR7) […]",0.986
same,NF-kB SEAP reporter activity,"RAW-Dual [1]; library stock concentration (final ~1000-fold dilution): 10 mM water, cytotoxicity flag (confluency mask): not cytotoxic, agonist: MPLA (TLR4) […]",0.571
Cl.c1ccc2c(-c3cnn4cc(-c5ccc(N6CCNCC6)cc5)cnc34)ccnc2c1 (library stock concentration (final ~1000-fold dilution): 10 mM water),NF-kB SEAP reporter activity,RAW-Dual [2]; agonist: LPS (TLR4) 0.1 ug/mL,0.64
same,NF-kB SEAP reporter activity,RAW-Dual [2]; [6],0.253
same,NF-kB SEAP reporter activity,RAW-Dual [2]; [7],0.171
same,NF-kB SEAP reporter activity,RAW-Dual [2]; [8],0.354
C=CC1CC1(NC(=O)C1CC2CN1C(=O)C(C(C)(C)C)NC(=O)OC1CC1CCCCCc1nc3ccc(OC)cc3nc1O2)C(=O)NS(=O)(=O)C1CC1 (stereo unspecified),NF-kB SEAP reporter activity,RAW-Dual [1]; [4],1.3
same,NF-kB SEAP reporter activity,RAW-Dual [1]; [5],1.22
C=CC1CC1(NC(=O)C1CC2CN1C(=O)C(C(C)(C)C)NC(=O)OC1CC1CCCCCc1nc3ccc(OC)cc3nc1O2)C(=O)NS(=O)(=O)C1CC1 (stereo unspecified) (library stock concentration (final ~1000-fold dilution): 10 mM),NF-kB SEAP reporter activity,RAW-Dual [2]; agonist: LPS (TLR4) 0.1 ug/mL,1.3
same,NF-kB SEAP reporter activity,RAW-Dual [2]; [6],1.46
same,NF-kB SEAP reporter activity,RAW-Dual [2]; [7],0.913
same,NF-kB SEAP reporter activity,RAW-Dual [2]; [8],0.835
CC(C)(C)C1NC(=O)OC2CCCC2OC/C=C/C(F)(F)c2nc3ccccc3nc2OC2CC(C(=O)NC3(C(=O)NS(=O)(=O)C4(C)CC4)CC3C(F)F)N(C2)C1=O (stereo unspecified) (library stock concentration (final ~1000-fold dilution): 10 mM),NF-kB SEAP reporter activity,RAW-Dual [2]; agonist: LPS (TLR4) 0.1 ug/mL,1.29
same,NF-kB SEAP reporter activity,RAW-Dual [2]; [6],2.62
same,NF-kB SEAP reporter activity,RAW-Dual [2]; [7],0.986
same,NF-kB SEAP reporter activity,RAW-Dual [2]; [8],2.09
CC(C)(C)C1NC(=O)OC2CCCC2OC/C=C/C(F)(F)c2nc3ccccc3nc2OC2CC(C(=O)NC3(C(=O)NS(=O)(=O)C4(C)CC4)CC3C(F)F)N(C2)C1=O (stereo unspecified),NF-kB SEAP reporter activity,RAW-Dual [1]; [4],2.27
same,NF-kB SEAP reporter activity,RAW-Dual [1]; [5],2.15
CC(C)=CCCC(C)(OC1OC(CO)C(O)C(O)C1O)C1CCC2(C)C1C(O)CC1C3(C)CCC(O)C(C)(C)C3C(OC3OC(CO)C(O)C(O)C3OC3OCC(O)C(O)C3O)CC12C (stereo unspecified) (library stock concentration (final ~1000-fold dilution): 10 mM),NF-kB SEAP reporter activity,RAW-Dual [2]; agonist: LPS (TLR4) 0.1 ug/mL,0.93
same,NF-kB SEAP reporter activity,RAW-Dual [2]; [6],1.02
same,NF-kB SEAP reporter activity,RAW-Dual [2]; [7],0.792
same,NF-kB SEAP reporter activity,RAW-Dual [2]; [8],0.975
CC(C)=CCCC(C)(OC1OC(CO)C(O)C(O)C1O)C1CCC2(C)C1C(O)CC1C3(C)CCC(O)C(C)(C)C3C(OC3OC(CO)C(O)C(O)C3OC3OCC(O)C(O)C3O)CC12C (stereo unspecified),NF-kB SEAP reporter activity,RAW-Dual [1]; [4],0.818
same,NF-kB SEAP reporter activity,RAW-Dual [1]; [5],0.958
